Assay results taken from PubChem BioAssay AID1159580 (chemical genetic matrix, 2015).
Where “and” joins values, the source holds several entries; their conditions need not be identical. Equal values may be shown once. In all, about 5,500 compounds went through this assay and about 2,000 (36%) were called active. About 18% were inconclusive and are not listed. Cut-off read from the data, not from the text of the source: active = normalized growth mostly below about 0.91 (no sharp cut-off); inconclusive = no clear call, values can overlap the other calls; inactive = mostly above about 0.92. Some of the results follow.

Test: chemical genetic growth profiling, strain panel (AID 1159580);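 note: tested at 20 µM; growth read once vehicle control cultures reached saturation at 30 °C; 1 = growth at the plate median or of vehicle wells; lower values mean less growth of the strain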
Settings: S. cerevisiae deletion strains, growth OD

Measured: normalized growth

COc1ccc2c(c1OC)C(=O)OC2[C@H]1c2c(cc3c(c2OC)OCO3)CCN1C (some centres not stated)
inactive: locus YAL013W, strain DEP1, active compounds read low 1.01 | locus YAL021C, strain ccr4, active compounds read low 1.02 | locus YAL026C, strain drs2, active compounds read low 1.02 | locus YAL030W, strain snc1, active compounds read low 1.02 | locus YBL061C, strain skt5, active compounds read low 1.01 | locus YBR009C, strain hhf1, active compounds read low 1.02 | locus YBR021W, strain FUR4, active compounds read low 1.01 | locus YBR023C, strain chs3, active compounds read low 1.02 | locus YBR171W, strain sec66, active compounds read low 1.01 | locus YBR229C, strain ROT2, active compounds read low 1.01 | locus YBR231C, strain swc5, active compounds read low 1.01 | locus YBR279W, strain paf1, active compounds read low 1.01 | locus YCL011C, strain gbp2, active compounds read low 1.02 | locus YCL016C, strain dcc1, active compounds read low 1.02 | locus YCL029C, strain bik1, active compounds read low 0.987 | locus YCL061C, strain MRC1, active compounds read low 1.01 | locus YCL069W, strain vba3, active compounds read low 1.01 | locus YCR088W, strain abp1, active compounds read low 1.01 | locus YDL005C, strain med2, active compounds read low 0.995 | locus YDL035C, strain GPR1, active compounds read low 1.01 | locus YDL040C, strain nat1, active compounds read low 1 | locus YDL074C, strain BRE1, active compounds read low 1.04 | locus YDL101C, strain DUN1, active compounds read low 1 | locus YDL134C, strain PPH21, active compounds read low 1.01 | locus YDL185W, strain tfp1, active compounds read low 0.966 | locus YDL192W, strain arf1, active compounds read low 0.968 | locus YDR001C, strain nth1, active compounds read low 1 | locus YDR069C, strain doa4, active compounds read low 1.02 | locus YDR101C, strain arx1, active compounds read low 0.995 | locus YDR137W, strain rgp1, active compounds read low 1.04 | locus YDR159W, strain sac3, active compounds read low 0.953 | locus YDR162C, strain NBP2, active compounds read low 0.983 | locus YDR195W, strain ref2 0.993 | locus YDR297W, strain sur2, active compounds read low 1.02 | locus YDR318W, strain mcm21, active compounds read low 0.965 | locus YDR334W, strain swr1, active compounds read low 1 | locus YDR335W, strain msn5, active compounds read low 1.01 | locus YDR388W, active compounds read low 0.985 | locus YDR392W, strain spt3, active compounds read low 0.892 | locus YDR502C, strain sam2, active compounds read low 0.984 | locus YEL003W, strain gim4, active compounds read low 1.02 | locus YEL037C, strain rad23, active compounds read low 1 | locus YEL061C, strain CIN8 (second series), active compounds read low 0.996 | locus YEL061C, strain CIN8, active compounds read low 1 | locus YER015W, strain faa2, active compounds read low 1.01 | locus YER016W, strain bim1, active compounds read low 1 | locus YER110C, active compounds read low 0.994 | locus YER111C, strain swi4, active compounds read low 1.01 | locus YER155C, strain BEM2 (second series), active compounds read low 0.98 | locus YER155C, strain BEM2, active compounds read low 0.992 | locus YER167W, strain BCK2, active compounds read low 1 | locus YFR010W, strain ubp6, active compounds read low 1 | locus YGL078C, strain dbp3, active compounds read low 0.989 | locus YGL086W, strain mad1, active compounds read low 1.01 | locus YGL167C, strain pmr1, active compounds read low 1.01 | locus YGL173C, strain kem1, active compounds read low 1.01 | locus YGL227W, strain vid30, active compounds read low 1.01 | locus YGL240W, strain doc1, active compounds read low 1.02 | locus YGL248W, strain PDE1, active compounds read low 1.01 | locus YGL253W, strain hxk2, active compounds read low 1.02 | locus YGR135W, strain pre9, active compounds read low 0.986 | locus YGR252W, strain gcn5, active compounds read low 1.19 | locus YHR013C, strain ard1, active compounds read low 1.02 | locus YHR027C, strain rpn1, active compounds read low 1.01 | locus YHR030C, strain SLT2, active compounds read low 0.995 and 0.993 | locus YHR079C, strain IRE1 (second series), active compounds read low 0.978 | locus YHR079C, strain IRE1, active compounds read low 0.999 | locus YHR094C, strain hxt1, active compounds read low 0.988 | locus YHR129C, strain ARP1, active compounds read low 0.999 | locus YHR142W, strain chs7, active compounds read low 1 | locus YHR200W, strain rpn10, active compounds read low 0.98 | locus YIL066C, strain RNR3, active compounds read low 1.01 | locus YIL073C, strain SPO22, active compounds read low 0.857 | locus YIL125W, strain kgd1, active compounds read low 0.986 | locus YIR030C, strain dcg1, active compounds read low 0.997 | locus YJL092W, strain hpr5, active compounds read low 1.01 | locus YJL095W, strain BCK1 (second series), active compounds read low 1.01 | locus YJL095W, strain BCK1, active compounds read low 1.02 and 1 | locus YJL115W, strain asf1, active compounds read low 1.01 | locus YJL129C, strain trk1, active compounds read low 0.995 | locus YJL134W, strain LCB3, active compounds read low 0.996 | locus YJL154C, strain vps35, active compounds read low 1.02 | locus YJL164C, strain tpk1, active compounds read low 1.03 | locus YJL166W, strain qcr8, active compounds read low 1 | locus YJL168C, strain set2, active compounds read low 0.987 | locus YJL187C, strain SWE1 (second series), active compounds read low 0.997 | locus YJL187C, strain SWE1, active compounds read low 1.02
